# Compound activity deposited in PubChem by University of Kansas High Throughput Screening Laboratory.
# The entries come from a sample that favours hits as a whole.
# Pf apPOL inh = Pf-apPOL DNA polymerase inhibition. actives 0.25% (n = 210,000). Recombinant Pf-apPOL, molecular beacon fluorescence, 1.5 h. inhibition, % at 10 µM
# mHTT-CaM PPI inh = disrupts binding of mutant huntingtin to calmodulin; actives 3.6% (n = 190,000); AID 1671202; P42858; AlphaScreen His-mHTT/GST-CaM binding, luminescence; inhibition, % at 15 µM
# Hits are given with their value; . = inactive; / = no result shown; ! = a repeat was not active. Cut-off read from the data, not from the text of the source: active = inhibition above about 50%; inactive = the rest.
SMILES,Pf apPOL inh,mHTT-CaM PPI inh
COC(=O)C(C#N)=Cc1cccn1CCCn1ccnc1,.,/
O=c1cc2oc3cc(O)c(-c4ccc(O)cc4O)cc3nc-2cc1-c1ccc(O)cc1O,/,100
N#CC1=C(N)SC(N)=C(C#N)C1c1ccc(Cl)c(Cl)c1,.,98
CCNC(=O)C1CCCc2c1[nH]c1ccc(Cl)cc21 (stereo not given),.,100!
COc1cc(OC)cc(C(=O)NC23CC4CC(CC(C4)C2)C3)c1,.,.
Cc1cc(-c2nnc(NC(=O)c3ccc4ncsc4c3)o2)nn1C,.,.
COc1ccccc1NC(=O)N1CCN(c2ccccc2OC)CC1,.,.
O=C(NC1CCN(Cc2ccccc2)CC1)c1cccn2c(=O)c3cc(Cl)ccc3nc12,.,.
CC1=C(C#N)C(=O)N(C)C(=O)/C1=C\c1ccc(-c2ccc(Br)cc2C(=O)O)o1,.,.
N#Cc1ccc(C(=O)Nc2cnc(-c3ccc(Cl)cc3)nc2)cc1,.,.
COc1ccc2c(c1)-c1sc(C(=O)NCCC(C)C)cc1CC2,.,.
CC(C)Cn1c(=O)c2c(ncn2Cc2ccc(F)cc2)n(-c2ccccc2)c1=O,.,.
Cc1ccc2[nH]cc(CCN3CC(C(=O)Nc4nc5c(C)cccc5s4)CC3=O)c2c1 (stereo not given),.,81
CCCc1cc(=O)n2[nH]c(C)c(-c3ccccc3)c2n1,.,.
COc1ccc2c(c1)c(=O)c1ccccc1n2CC(=O)Nc1cccc(C(F)(F)F)c1,.,54.0
COc1ccc(NC(=O)COc2ccccc2)c2ccccc12,73.5,.
COc1ccc(C(NC(C)=O)c2ccc3cccnc3c2O)cc1 (stereo not given),.,100
CCCCN(C)CCNC(=O)CN1C(=O)/C(=C/c2cccc(Cl)c2)Sc2ccccc21,.,.
O=C(c1ccc(F)cc1)N1CCC(CCNS(=O)(=O)c2ccc(Cl)cc2)CC1,.,55.1
CCn1ncc(Br)c1C(=O)Nc1ccc(N(C)C)cc1,.,56.0
COc1ccc(CN2CCCC2c2c(C)noc2C)cc1Br (stereo not given),.,.
O=C1Nc2ccc(Br)cc2/C1=C/c1ccc(F)cc1,.,.
Cc1ccc(S(=O)(=O)N=C2C=C(Nc3cccc(C(=O)O)c3)C(=O)c3ccccc32)cc1,.,62.0
O=C(NCc1ccccc1Cl)c1ccc2c(c1)NC(=O)C(N1CCOCC1)S2 (stereo not given),.,.
COc1ccc(C(=O)N2CCC(n3c(-c4ccco4)nc4cccnc43)C2)cc1 (stereo not given),.,.
SMILES,Pf apPOL inh,mHTT-CaM PPI inh
COc1ccc(NC(=O)C(c2cc3c(cc2[N+](=O)[O-])OCO3)N(C)Cc2ccccc2)cc1 (stereo not given),.,61
CN1CCCn2nc(C3CCN(C(=O)c4cccc(C(F)(F)F)c4)CC3)cc2C1=O,.,.
CC1=NN(c2cccc(Cl)c2)C(=O)/C1=C/c1ccc(-c2cc([N+](=O)[O-])ccc2O)o1,.,92
Fc1ccc(N2CCN(c3ncc4c(n3)CCN(Cc3ccccc3)C4)CC2)cc1,.,.
CCOC(=O)N1CCc2c(sc(N)c2C(=O)Nc2cc(OC)ccc2OC)C1,.,53.6
Cc1cnc(C(=O)NCc2ccccn2)cn1,.,.
CCNC(=O)C1CCN(c2cccc(C(F)(F)F)c2)C1=O (stereo not given),.,.
Cc1ccc(OCCSc2nc3ccccc3n2C)cc1,.,.
Oc1cccnc1N=Cc1cc(I)cc(I)c1O,.,90
O=C(Nc1nnc(-c2ccco2)o1)c1c[nH]c2ccccc12,.,72
O=C(Nc1cccc(-c2ccc(N3CCOCC3)nn2)c1)c1ccc2nsnc2c1,.,.
COc1ccccc1/C=C1\SC(=O)N(c2ccc(Cl)cc2)C1=O,.,.
O=C(NCc1ccc(N2CCCC2)nc1)c1ccoc1,.,.
Cc1ccc(C)c(-c2csc(Nc3ccc(Cl)cc3)n2)c1,.,67
Cc1ccc(C(=O)N2CCC(CCNS(=O)(=O)c3ccccc3)CC2)cc1,.,.
Cc1cc2c(cc1C)NC(CC(=O)Nc1cccc(C(=O)O)c1)C(=O)N2 (stereo not given),.,.
Cc1ccc(-c2nc3ncccc3o2)cc1NC(=O)COc1ccc(Cl)cc1,90.8,.
Cc1ccc2c(C(=O)NCc3ccc(C)o3)cc(NC(=O)C3CCC3)cc2n1,.,64
Cc1ccc2c(c1Br)C(=Nc1ccc(C(N)=O)cc1)C(=O)N2,.,.
CC(=O)Nc1ccc(C2(C(=O)N3CCN(CC(C)C)CC3)CCCCC2)cc1,.,.
O=C1Nc2ccc(Br)cc2/C1=C/c1cccc(Cl)c1,.,.
CCCCC1=NN(C(=O)c2ccccc2Cl)C(O)(C(F)(F)F)C1 (stereo not given),.,.
Cc1ccccc1Cc1nc(-c2ccc(=O)n(C)c2)no1,.,.
Cc1cccc(CNC(=O)c2nn(C)c3c2CN(C(=O)CSc2ccccc2)CC3)c1,.,66.1
COc1ccc(-c2c3c(=O)n(C)c(=O)n(C)c3cn2-c2ccccc2)cc1,.,.
SMILES,Pf apPOL inh,mHTT-CaM PPI inh
Cc1cc2c(cc1C)NC(c1ccc(F)cc1)C1=C(CC(C)(C)CC1=O)N2 (stereo not given),.,.
COc1ccc(OC)c(NC(=O)c2cc(S(=O)(=O)NCc3ccccc3)ccc2F)c1,.,.
COc1ccc(C2=NC3(CCCCC3)N(CC(=O)Nc3ccc(F)c(F)c3)C2=O)cc1,.,98
COc1ccc(C2CC(c3cc(OC)ccc3OC)n3ncnc3N2)cc1 (stereo not given),.,.
CCC(=O)N(C)CCN1C(=O)CSC1c1ccc(C)cc1 (stereo not given),.,.
Cc1cccc(Oc2ccc(N3C(=O)C=CC3=O)cc2)c1C,.,.
Cc1cccc(CN2C(=O)CCc3c(C)nc(C)nc32)c1,51,.
COc1ccc(C=C2Oc3cc(OC(C)=O)ccc3C2=O)c(OC)c1,.,.
O=c1c(O)c(-c2ccc(O)cc2O)oc2ccc(O)cc12,/,.
CCn1c(=O)c2c(ncn2Cc2ccc(F)cc2)n(-c2cccc(C)c2)c1=O,.,.
O=C(NC(Nc1ccc(Br)cc1)C(Cl)(Cl)Cl)c1cccc([N+](=O)[O-])c1 (stereo not given),.,96.0
Cc1ccc(C=C2Oc3c(ccc(O)c3CN3CCCCC3C)C2=O)o1 (stereo not given),.,.
CC1CN(C2=NC(=O)/C(=C/c3cn[nH]c3-c3ccccc3)S2)CC(C)O1 (stereo not given),66,.
CCCS(=O)(=O)c1csc(C(=O)OC)c1NN=Cc1ccc(N(C)C)cc1,.,/
